A number with no mark means an inactive call. Records with an inconclusive call do not appear. Where a call stands in place of a potency, no number is given. Active and inactive are the calls of the source. The call rests on the fitted dose curve; in most records, active means well fitted curve in the direction sought with a large enough effect in the repeat runs; inconclusive means weak or mixed curves; inactive means no such curve, though single readings can be large; an effect the other way counts as inactive or inconclusive.
How the values were obtained:
[1] = qHTS RealTime-Glo MT Cell Viability Assay in HEK293 cells - 40 hour (AID 1224874); details: RealTime-Glo luminescence; max response: stronger effect = lower value; further: nearly all actives have a fitted effect of over 50% in size
Procedure, shortened: (§1)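 600 HEK293 cells per well, dispensed already mixed with RealTime-Glo MT reagents. Compound dosing came 5 h later. The same wells were read for luminescence at 0, 8, 16, 24, 32 and 40 h of exposure at 37 C.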

[2] = A CellTox Green Cytotoxicity Assay to monitor cytotoxicity in HEK293 cells - 24 hour (AID 1224875); further: nearly all actives have a fitted effect of over 45% in size; further: potency means the concentration at half of the fitted maximal effect
Procedure, shortened: (§2)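 Dead-cell fluorescence measured kinetically: asymmetric cyanine dye, HEK293, 600 cells/well, 5 h settle, 23 nL cpd/DMSO, 37 C, reads 0–40 h every 8 h.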

[3] = A CellTox Green Cytotoxicity Assay to monitor cytotoxicity in HepG2 cells - 16 hour (AID 1224876); further: nearly all actives have a fitted effect of over 45% in size; further: potency means the concentration at half of the fitted maximal effect
Procedure, shortened: (§3)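 First, HepG2 cells (600/well) mixed with reagent were plated; second, after 5 h at 37 C they received compounds via pintool; third, fluorescence was measured at 0 h through 40 h at 8 h intervals.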

[4] = qHTS RealTime-Glo MT Cell Viability Assay in HepG2 cells - 32 hour (AID 1224877); further: nearly all actives have a fitted effect of over 55% in size
Procedure, shortened: (§4)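 Luminescence read-out: viable HepG2 cells reduce a prosubstrate to a NanoLuc substrate, giving a signal proportional to live cell number. Reads taken at 0, 8, 16, 24, 32 and 40 h of compound exposure at 37 C.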

[5] = A CellTox Green Cytotoxicity Assay to monitor cytotoxicity in HepG2 cells - 24 hour (AID 1224878); further: nearly all actives have a fitted effect of over 45% in size; further: potency means the concentration at half of the fitted maximal effect
Procedure, shortened: as §3

[6] = A CellTox Green Cytotoxicity Assay to monitor cytotoxicity in HepG2 cells - 40 hour (AID 1224879); further: nearly all actives have a fitted effect of over 40% in size; further: potency means the concentration at half of the fitted maximal effect
Procedure, shortened: as §3

[7] = qHTS RealTime-Glo MT Cell Viability Assay in HEK293 cells - 0 hour (AID 1224880); further: top concentration of the series differs between compounds; nearly all actives have a fitted effect of over 45% in size
Procedure, shortened: as §1

[8] = A CellTox Green Cytotoxicity Assay to monitor cytotoxicity in HEK293 cells - 32 hour (AID 1224881); further: nearly all actives have a fitted effect of over 40% in size; further: potency means the concentration at half of the fitted maximal effect
Procedure, shortened: as §2

[9] = A CellTox Green Cytotoxicity Assay to monitor cytotoxicity in HepG2 cells - 0 hour (AID 1224882); further: nearly all actives have a fitted effect of over 35% in size; further: potency means the concentration at half of the fitted maximal effect
Procedure, shortened: as §3

[10] = A CellTox Green Cytotoxicity Assay to monitor cytotoxicity in HepG2 cells - 32 hour (AID 1224883); further: nearly all actives have a fitted effect of over 50% in size; further: potency means the concentration at half of the fitted maximal effect
Procedure, shortened: as §3

[11] = A CellTox Green Cytotoxicity Assay to monitor cytotoxicity in HEK293 cells - 8 hour (AID 1224884); further: nearly all actives have a fitted effect of over 35% in size; further: potency means the concentration at half of the fitted maximal effect
Procedure, shortened: as §2

[12] = qHTS RealTime-Glo MT Cell Viability Assay in HepG2 cells - 16 hour (AID 1224885); further: nearly all actives have a fitted effect of over 50% in size
Procedure, shortened: as §4

[13] = qHTS RealTime-Glo MT Cell Viability Assay in HEK293 cells - 24 hour (AID 1224886); further: top concentration of the series differs between compounds; nearly all actives have a fitted effect of over 50% in size
Procedure, shortened: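 Nonlytic real-time viability readout: viable cells convert prosubstrate to NanoLuc substrate, giving luminescence proportional to live cell number. HEK293, 600 cells/well, compound added after 5 h, continuous culture at 37 C.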

[14] = qHTS RealTime-Glo MT Cell Viability Assay in HEK293 cells - 8 hour (AID 1224887)
Procedure, shortened: as §1

[15] = A CellTox Green Cytotoxicity Assay to monitor cytotoxicity in HEK293 cells - 16 hour (AID 1224888); further: nearly all actives have a fitted effect of over 35% in size; further: potency means the concentration at half of the fitted maximal effect
Procedure, shortened: as §2

[16] = qHTS RealTime-Glo MT Cell Viability Assay in HepG2 cells - 0 hour (AID 1224889); further: nearly all actives have a fitted effect of over 50% in size
Procedure, shortened: as §4

[17] = A CellTox Green Cytotoxicity Assay to monitor cytotoxicity in HepG2 cells - 8 hour (AID 1224890); further: nearly all actives have a fitted effect of over 45% in size; further: potency means the concentration at half of the fitted maximal effect
Procedure, shortened: as §3

[18] = qHTS assay to identify small molecule antagonists of the estrogen receptor alpha (ER-alpha) signaling pathway using the BG1 cell line in the presence of 0.1 nM 17-beta-estradiol - cell viability counter screen (AID 1259241); further: nearly all actives have a fitted effect of over 40% in size
Procedure, shortened: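 Cytotoxicity counter-screen: live-cell protease activity measured by fluorescence (30 min reagent step) in the same wells. Cells were VM7Luc4E2 with endogenous ER-alpha and ERE-driven luciferase, treated 22 hr at 37C alongside 0.1 nM 17beta-estradiol final.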

[19] = qHTS assay to identify small molecule antagonists of the androgen receptor (AR) signaling pathway using the MDA cell line in the presence of 0.5 nM R1881 - cell viability counter screen (AID 1259242); further: nearly all actives have a fitted effect of over 45% in size
Procedure, shortened: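 qHTS format. MDA-kb2 (MMTV-luc, AR/GR responsive) + cpd + 0.5 nM R1881 final, 16 hr 37C/0% CO2 → CellTiter-Fluor 30 min → fluorescence intensity.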

[20] = molecular target: Androgen receptor (Homo sapiens) (UniProt P10275); experiment: qHTS assay to identify small molecule antagonists of the androgen receptor (AR) signaling pathway using the MDA cell line in the presence of 0.5 nM R1881 (AID 1259243); further: nearly all actives have a fitted effect of over 50% in size
Procedure, shortened: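 Antagonist mode quantitative HTS in MDA-kb2 MMTV-luciferase cells, agonist R1881 at 0.5 nM final, 16 hr exposure at 37C and 0% CO2, luminescent detection.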

Sequence of Androgen receptor (Homo sapiens) (P10275 whole entry, looked up): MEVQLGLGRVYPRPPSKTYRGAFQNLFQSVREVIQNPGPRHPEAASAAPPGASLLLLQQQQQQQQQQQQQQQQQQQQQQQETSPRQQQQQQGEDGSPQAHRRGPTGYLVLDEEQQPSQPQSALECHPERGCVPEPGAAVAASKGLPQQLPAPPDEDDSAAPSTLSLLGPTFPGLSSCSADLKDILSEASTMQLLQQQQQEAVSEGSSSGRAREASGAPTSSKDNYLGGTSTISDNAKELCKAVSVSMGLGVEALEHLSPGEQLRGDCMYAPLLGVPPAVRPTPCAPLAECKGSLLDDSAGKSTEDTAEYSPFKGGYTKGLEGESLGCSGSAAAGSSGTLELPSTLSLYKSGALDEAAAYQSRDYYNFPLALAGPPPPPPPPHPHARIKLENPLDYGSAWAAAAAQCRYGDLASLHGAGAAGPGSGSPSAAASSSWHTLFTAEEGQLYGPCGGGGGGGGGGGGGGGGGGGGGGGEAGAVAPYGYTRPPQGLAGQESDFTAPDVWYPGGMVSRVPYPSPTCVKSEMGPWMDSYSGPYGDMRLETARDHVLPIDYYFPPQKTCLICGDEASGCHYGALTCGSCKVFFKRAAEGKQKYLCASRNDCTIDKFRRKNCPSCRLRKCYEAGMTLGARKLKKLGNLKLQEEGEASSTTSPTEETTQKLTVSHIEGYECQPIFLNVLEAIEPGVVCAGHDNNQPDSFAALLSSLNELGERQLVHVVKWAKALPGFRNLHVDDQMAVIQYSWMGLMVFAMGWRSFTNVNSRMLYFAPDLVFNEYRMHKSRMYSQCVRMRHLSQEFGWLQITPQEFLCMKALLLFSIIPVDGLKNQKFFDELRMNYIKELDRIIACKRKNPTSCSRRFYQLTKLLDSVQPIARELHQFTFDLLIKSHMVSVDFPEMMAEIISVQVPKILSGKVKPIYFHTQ

SMILES	max response [1] [%]	Potency [2]	Potency [3]	Potency [4]	Potency [5]	Potency [6]	Potency [7]	Potency [8]	Potency [9]	Potency [10]	Potency [11]	Potency [12]	Potency [13]	Potency [14]	Potency [15]	Potency [16]	Potency [17]	Potency [18]	Potency [19]	Potency [20]
Cc1cc(CC(=O)O)c(C)n1-c1ccc(Cl)cc1	-0.616	inactive	inactive	inactive	inactive	inactive	inactive	inactive	inactive	inactive	inactive	inactive	inactive	inactive	inactive	inactive	inactive	inactive	inactive	–
N#CCCNCCC#N	6.76	inactive	inactive	inactive	inactive	inactive	inactive	inactive	inactive	inactive	inactive	inactive	inactive	inactive	inactive	inactive	inactive	inactive	inactive	–
C=CC[N+]1([C@H]2C[C@H]3[C@@H]4CC[C@H]5C[C@H](OC(C)=O)[C@@H](N6CCCCC6)C[C@]5(C)[C@H]4CC[C@]3(C)[C@H]2OC(=O)CC)CCCCC1	-20.7	inactive	inactive	inactive	inactive	inactive	inactive	inactive	inactive	inactive	inactive	inactive	inactive	inactive	inactive	inactive	inactive	inactive	inactive	–
CCOC(=O)C1=NN(c2ccccc2)C(=O)C1	1.57	inactive	inactive	inactive	inactive	inactive	inactive	inactive	inactive	inactive	inactive	inactive	inactive	inactive	inactive	inactive	inactive	inactive	inactive	–
O=C(Cl)c1c(Cl)cccc1Cl	-14.9	inactive	inactive	inactive	inactive	inactive	inactive	inactive	inactive	inactive	inactive	inactive	inactive	inactive	inactive	inactive	inactive	inactive	inactive	–
CCCc1ccccc1	0.274	inactive	inactive	inactive	inactive	inactive	inactive	inactive	inactive	inactive	inactive	inactive	inactive	inactive	inactive	inactive	inactive	inactive	inactive	–
COc1ccccc1OC(=O)Oc1ccccc1OC	1.1	inactive	inactive	inactive	inactive	inactive	inactive	inactive	inactive	inactive	inactive	inactive	inactive	inactive	inactive	inactive	inactive	inactive	inactive	–
CCN(CC)CCNC(C(=O)OCCC(C)C)c1ccccc1 (stereo not given)	-10.1	inactive	inactive	inactive	inactive	inactive	inactive	inactive	inactive	inactive	inactive	inactive	inactive	inactive	inactive	inactive	inactive	inactive	inactive	–
COCCO	11.8	inactive	inactive	inactive	inactive	inactive	inactive	inactive	inactive	inactive	inactive	inactive	inactive	inactive	inactive	inactive	inactive	inactive	inactive	–
CC(=O)NCCCS(=O)(=O)O	14.9	16.9 µM (active)	18.9 µM (active)	inactive	18.9 µM (active)	18.9 µM (active)	inactive	15 µM (active)	16.9 µM (active)	16.9 µM (active)	16.9 µM (active)	inactive	inactive	inactive	18.9 µM (active)	inactive	18.9 µM (active)	inactive	inactive	–
Cc1ccc(C)o1	-14.9	inactive	inactive	inactive	inactive	inactive	inactive	inactive	inactive	inactive	inactive	inactive	inactive	inactive	inactive	inactive	inactive	inactive	inactive	–
COc1ccc2[nH]c(S(=O)Cc3ncc(C)c(OC)c3C)nc2n1 (stereo not given)	-17.3	inactive	inactive	inactive	inactive	inactive	inactive	inactive	inactive	inactive	inactive	inactive	inactive	inactive	inactive	inactive	inactive	inactive	inactive	–
CC(C(=O)O)c1ccc(C(=O)c2ccccc2)s1 (stereo not given)	4.65	inactive	inactive	inactive	inactive	inactive	inactive	inactive	inactive	inactive	inactive	inactive	inactive	inactive	inactive	inactive	inactive	inactive	inactive	inactive
COC(Cc1ccccc1)OC	17.4	inactive	inactive	inactive	inactive	inactive	inactive	inactive	inactive	inactive	inactive	inactive	inactive	inactive	inactive	inactive	inactive	inactive	inactive	–
CC(C)(C)c1cc(CCC(=O)OCC(COC(=O)CCc2cc(C(C)(C)C)c(O)c(C(C)(C)C)c2)(COC(=O)CCc2cc(C(C)(C)C)c(O)c(C(C)(C)C)c2)COC(=O)CCc2cc(C(C)(C)C)c(O)c(C(C)(C)C)c2)cc(C(C)(C)C)c1O	0.256	inactive	inactive	inactive	inactive	inactive	inactive	inactive	inactive	inactive	inactive	inactive	inactive	inactive	inactive	inactive	inactive	inactive	inactive	–
CCN1CCC[C@H]1CNC(=O)c1c(OC)ccc(Br)c1OC	12.2	inactive	inactive	inactive	inactive	inactive	inactive	inactive	inactive	inactive	inactive	inactive	inactive	inactive	inactive	inactive	inactive	inactive	inactive	–
CC1CCc2cc(F)cc3c(=O)c(C(=O)O)cn1c23 (stereo not given)	7.68	inactive	inactive	inactive	inactive	inactive	inactive	inactive	inactive	inactive	inactive	inactive	inactive	inactive	inactive	inactive	inactive	–	inactive	–
CC(O)C1CCCCC1 (stereo not given)	3.26	inactive	inactive	inactive	inactive	inactive	inactive	inactive	inactive	inactive	inactive	inactive	inactive	inactive	inactive	inactive	inactive	inactive	inactive	–
Oc1ccc(C(O)CNCCCCCCNCC(O)c2ccc(O)c(O)c2)cc1O (stereo not given)	1.45	inactive	inactive	inactive	inactive	inactive	inactive	inactive	inactive	inactive	inactive	inactive	inactive	inactive	inactive	inactive	inactive	–	inactive	–
Nc1nc(N)c(-c2ccccc2)s1	5.71	inactive	inactive	inactive	inactive	inactive	inactive	inactive	inactive	inactive	inactive	inactive	inactive	inactive	inactive	inactive	inactive	–	inactive	–
O=C(NN1CCCC1)NS(=O)(=O)c1ccc(Cl)cc1	15.3	inactive	inactive	inactive	inactive	inactive	inactive	inactive	inactive	inactive	inactive	inactive	inactive	inactive	inactive	inactive	inactive	inactive	inactive	–
CC(=O)O[C@H]1C[C@@H]2CC[C@@H]3[C@H](CC[C@@]4(C)[C@H]3C[C@H]([N+]3(C)CCCCC3)[C@@H]4OC(C)=O)[C@@]2(C)C[C@@H]1N1CCCCC1	3.64	inactive	inactive	inactive	inactive	inactive	inactive	inactive	inactive	inactive	inactive	inactive	inactive	inactive	inactive	inactive	inactive	inactive	inactive	–
CCN(CC)C(C)=O	1.69	inactive	inactive	inactive	inactive	inactive	inactive	inactive	inactive	inactive	inactive	inactive	inactive	inactive	inactive	inactive	inactive	–	inactive	–
CC(C)c1cccc(C(C)C)c1NC(=O)NS(=O)(=O)c1cc(C(C)(C)O)co1	6.33	inactive	inactive	inactive	inactive	inactive	inactive	inactive	inactive	inactive	inactive	inactive	inactive	inactive	inactive	inactive	inactive	–	inactive	–
COCCOCCOCCOCCOC	-6.35	inactive	inactive	inactive	inactive	inactive	inactive	inactive	inactive	inactive	inactive	inactive	inactive	inactive	inactive	inactive	inactive	inactive	inactive	inactive
CC(=O)OC/C=C/c1ccccc1	5.43	inactive	inactive	inactive	inactive	inactive	inactive	inactive	inactive	inactive	inactive	inactive	inactive	inactive	inactive	inactive	inactive	–	inactive	–
CN1CCN(C2=Nc3ccccc3Sc3ccc(Cl)cc32)CC1	-9.09	inactive	inactive	inactive	inactive	inactive	inactive	inactive	inactive	inactive	inactive	inactive	inactive	inactive	inactive	inactive	inactive	inactive	inactive	inactive
NCCCN(CCO)CCO	-7.84	inactive	inactive	inactive	inactive	inactive	inactive	inactive	inactive	inactive	inactive	inactive	inactive	inactive	inactive	inactive	inactive	inactive	inactive	inactive

— PubChem BioAssay (Tox21)
